# Laboratory results: PubChem BioAssay AID1347426 (Functional Genomics Laboratory (NCATS/FGL), 2020)
# The whole screen tested about 31,000 sequences, of which about 1,400 (4.5%) were called active. Many of the other results were omitted from the sample, so actives are more common in it than they were. A number with no mark means an inactive call.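 Rule for the calls: active = median seed-adjusted z-score above 1 or below -1; inactive = the rest.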
# Test: Novel Modifiers of Survival Motor Neuron (SMN) Protein: Gene Identification via Genome-wide siRNA Screen;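 note: luminescence tracks full-length SMN protein made from the SMN2 reporter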
# Conditions: HEK293T SMN2-luciferase reporter, siRNA knockdown, 72 h; actives lie on both sides
# Method in brief: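 Luciferase signal, proportional to full-length SMN made from an SMN2 cDNA reporter in stable HEK293T cells, was read 72 h after siRNA reverse transfection. Values were expressed as MAD scores after non-targeting-control normalization and log10 conversion; seed analysis flagged off-targets.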
row,Sequence,median seed-adjusted z-score
1,CGGUGACUCUUUAUGCACATT against PMPCB,0.507
2,CACCUGCGAGUGUUCCAAUTT against CSTB,1.08 (active)
3,CUGACAGUGUGGAUCGAUATT against COL12A1,0.00422
4,GCACUGUGCUUAAGCUGGATT against PKN1,-0.753
5,GCUUACUAGUUUGAACGGATT against SPATA5,-1.04 (active)
6,GAGAGAUUGUGAUUGGAGATT against BHMT,0
7,CUUCAAGAAUAAGUACGAATT against KRT7,0
8,CCUCAACUCUUAUAUUACATT against ZNF595,0.102
9,GCAUGUUGUUGAUCAUGGATT against MAFB,0.674
10,GCAACUCCAUGUUUCAUAATT against PRMT1,-0.596
11,CAGCCAUGAUAAUAAAGCUTT against RARRES2,-0.125
12,GCAGAAUUACAAGACAAGATT against VWA5A,0
13,CGACAGUCUUGCUGAAAAATT against NOTO,-0.193
14,GGAUGGAACUUUACCCUCATT against MKL2,-0.863
15,GGGCGAUUCCUGUCUAAGATT against PUM1,0.109
16,CGACUGGAUUAAGCAGUAUTT against ATP6V1C1,0.0821
17,GGAAUUUCAUGUUCGGAAUTT against PAFAH2,0.0216
18,CCAGCUCUUCCAUACAAUATT against RAB9A,0.247
19,GGAACAAGUAUUUAGGAAATT against CAPSL,-0.168
20,CAACAGGUAUAACUACAUATT against CNDP2,0.43
21,CAGUGCUGUUAGAAUAAAATT against ZNHIT1,-0.497
22,GCAAGUGACUGCUAUCAAUTT against GRIA2,-1.02 (active)

row,Sequence,median seed-adjusted z-score
1,CUAGAGUCGCUGUUGAAGATT against DRAP1,1.08 (active)
2,CAACCAUCGAGCAAAUGAATT against MAPK1,0
3,CGACUAUGCUUUAGAUUAUTT against MAS1,-0.0551
4,GGUAAACGCAAAGCACUGATT against MAP2K4,-0.366
5,GACCGACAUUUGUGAAGAATT against ZNF547,0.099
6,CUACCAUGGUGUACCAACATT against QRICH1,-1.04 (active)
7,CGCUCCUUGUCAAAAGAAATT against KCNS3,0.103
8,CAACCCUACCAAUGCUACUTT against PTP4A2,-1.45 (active)
9,AGUGAGAUUUGAAGAGAUUTT against ADC,-0.157
10,CCCAAGACGUUCACCGUGATT against NF2,-0.543
11,CCUCAUCCCUGUUACAACATT against JAG1,-0.32
12,GGUACAAAGCAAUCGGACATT against GUCA2B,-0.146
13,AGACCCAGCUAGAUUCUGATT against GPR152,-0.9
14,GAAUUGGCCGUUGGGCUUATT against COX8A,-0.0749
15,GGAUUGAAGGUGUUCACUATT against PZP,-0.878
16,CAAAUUGAGUCACUCUUAATT against MGAT2,-0.124
17,CUUCCUGGGUGUAAUGUUATT against IGSF1,0.258
18,GGAUUGCCCAGGGUUCCUATT against DGKQ,-0.0985
19,CUAUGACCCUUACCCGUAUTT against FMOD,-1.32 (active)
20,GCCUCAGUUUGAAAUUGUUTT against TBRG1,-1.47 (active)
21,GGCUUUGAGCAUAAGAUCATT against MAP3K10,0.201
22,CGCAACUCUUUACACCGUATT against SAMHD1,-1.33 (active)

row,Sequence,median seed-adjusted z-score
1,GCGAUUGCUUUGAUGGGUATT against LTBP1,0.143
2,GCCUGAUUCUGAGUGAUGATT against SPTLC2,0
3,GGUGUCACCCUGUGAAUUUTT against MAP1S,0.0941
4,GGAGUGUGAUCGACCCUCATT against KRTAP5-5,-1.07 (active)
5,CCUUGCUUGUGAGAGCAGATT against NPAS1,-0.386
6,CCAUUGAUGCAACAGGUAATT against USO1,0.21
7,CCUUCAAUGUGGGCUACCATT against DEGS2,-0.305
8,GAGAAACCUUUAUUCGAUATT against GLULD1,-0.332
9,GAGUGGACAUUCUAAUCAATT against RDH13,0.208
10,CUUCCAAUGUUAAUGGACATT against VHLL,-0.0852
11,GGAUGAGAAGGAUAAUGAUTT against IRF6,-1.79 (active)
12,CCUCACACUUGAUUCAGUUTT against RPP38,0.07
13,AAUCGAUCCUCAAUCCUUATT against ZNF676,-0.499
14,GGACAUGAACCUUAACGAATT against DIAPH2,-0.0149
15,GGAUGCGUUGAAUAAGUUUTT against MGAT4A,0.134
16,GCUCAUGGUUGAUGAUUCUTT against RABGGTA,-0.0601
17,CAGCCUUCAUGAGAUGUUATT against AMPD3,-0.0865
18,GGCUUUUGAGCAUCCCAAUTT against CDK4,0.346
19,CCCUAGAGUAUUACACGGATT against DGKD,0.35
20,GCCCUAAAGGAGAAAGUCATT against MAT2A,-1.9 (active)
21,GUAGUGAAGUGUAUCCGGATT against ANXA6,-1.01 (active)
22,CGGAAGGACAGACAAGUAATT against SIGLEC9,0

row,Sequence,median seed-adjusted z-score
1,CUUUAAGACUCAUAACGAATT against GTF2E2,-1.32 (active)
2,GGCUAACUAUUUUGUCAGATT against ABHD7,-0.301
3,GGCACUUAAGGUUCGCUAUTT against PPP4C,1.15 (active)
4,GGUACAUCGCGAUAUCAAATT against YSK4,-0.181
5,GAGUUUAAGCGCAAGCAUATT against HSPA8,0.462
6,ACAGAUCCAUUUUUAGGGATT against PKIG,0.0916
7,GGCGGCAAGACGUAAGGAATT against SEMA3B,0.000251
8,GCAUUUGCCCAGUUCAUGATT against RBM28,0.649
9,GGAAUCGUGGAGAAUAUGATT against NUBP2,-0.21
10,CAGGUAUGGUGAACCGUGATT against YES1,-0.508
11,GGUCAAACAAUGUCGCUUUTT against COPB2,-0.61
12,GGGUCCAACAUUCCGAAUATT against CHD1,-1.03 (active)
13,AAACCAUCAUGCUGAGGUGTT against FCGR2A,-0.19
14,CUAUUAACAUGGUGACAGATT against EIF4A1,-1.05 (active)
15,GGGUCAUCAGUAGCAUUGATT against YWHAG,1.98 (active)
16,GCCUGCAAGUGAAGCGGAATT against PRMT1,-0.596
17,CGACCGUGGUGACAUGAUUTT against LRP3,-1.05 (active)
18,CAGUGACUGUUGUUGGUCUTT against PKD1L3,-0.658
19,GGACCAUUGGUGAUGAGAATT against CD36,-0.000845
20,GCAAUAUGUUUAUCCAUAATT against CSE1L,0.425
21,GCUUUAGAAUACAUACCAATT against IFIT2,-0.0205
22,GACCCUAAGCAGUAUAAGATT against CHSY3,-0.113

row,Sequence,median seed-adjusted z-score
1,GCUCAUAGGUAAGAAUUGUTT against NUBP1,-0.0975
2,UCUUAUUUAUUCUACAUCCTT against TNFRSF6B,0.0458
3,GCCUCAUACCAUUCCAUAUTT against MEP1B,1.46 (active)
4,CGAUGCCUGUUAUAAAUUATT against RCAN3,0.544
5,GGUAUCACCUAUACAGAAATT against FKBP11,-0.085
6,CCACAGUUCCUGUCAUGUUTT against ACMSD,0
7,GAAAUUUCUUAGGAACUCATT against ADH1B,0.325
8,CACCAUUGCAAACCAAAUATT against KCNQ5,0.0191
9,GACCAAGCGCAAAACCAAATT against HOMEZ,-0.0614
10,GGACGAAUGAGUUCCAGUUTT against PCDHB8,1.15 (active)
11,GACCAUGGAUAAUAAGAAATT against CLCN6,-0.136
12,GGCUCGUAUUUUCUGGUUUTT against ACHE,0
13,GCGUUGGUCGGGAUGAUUATT against P2RY10,-0.432
14,GGACAUCCUGUCAUAGAAATT against UTP3,-1.08 (active)
15,GGUUUGUCCCUUCGCUAUATT against LRRTM3,-0.0808
16,GGAACUUCCUGAGAACAUUTT against MAP3K8,-0.533
17,GGACAAGAAGCAAAUGACATT against OLIG2,0.00944
18,GAAAGAUUGUACCAGUUGATT against CMPK1,-0.363
19,CGGCCUAACUUUCAAGACATT against SDK2,0.908
20,GAUCCUGAGUUAGAGAAGATT against METTL3,0.261
